Screens (PubChem)
A selection: hits, their analogues and other compounds. The true share with any hit is near 1.3%.
S1P2 agonist: S1P2 (human) receptor agonism; activation, % at 4.5 µM; AID 729; 97,000 compounds, 0.46% hits; O95136; S1P2-expressing cell line, agonist reporter read-out; in the data active means activation above about 16%
Target sequence (O95136 whole entry, looked up): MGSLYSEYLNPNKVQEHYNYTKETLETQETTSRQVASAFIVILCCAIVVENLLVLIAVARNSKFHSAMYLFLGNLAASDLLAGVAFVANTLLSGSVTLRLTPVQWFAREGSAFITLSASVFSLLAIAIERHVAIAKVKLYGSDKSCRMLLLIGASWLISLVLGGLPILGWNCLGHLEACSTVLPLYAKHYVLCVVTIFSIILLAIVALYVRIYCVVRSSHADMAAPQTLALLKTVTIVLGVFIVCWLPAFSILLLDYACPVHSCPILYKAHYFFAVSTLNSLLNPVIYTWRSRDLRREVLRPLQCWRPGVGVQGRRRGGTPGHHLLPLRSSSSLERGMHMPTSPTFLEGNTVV
GALR2 ag: agonists of human galanin receptor 2 (GALR2); O43603; GALR2-expressing cells, agonist activation read-out; activation, % (concentration not given with the values); 140,000 compounds, 0.48% hits; AID 803; in the data active means activation above about 5%, passing the limit was not always enough
Target sequence (O43603 whole entry, looked up): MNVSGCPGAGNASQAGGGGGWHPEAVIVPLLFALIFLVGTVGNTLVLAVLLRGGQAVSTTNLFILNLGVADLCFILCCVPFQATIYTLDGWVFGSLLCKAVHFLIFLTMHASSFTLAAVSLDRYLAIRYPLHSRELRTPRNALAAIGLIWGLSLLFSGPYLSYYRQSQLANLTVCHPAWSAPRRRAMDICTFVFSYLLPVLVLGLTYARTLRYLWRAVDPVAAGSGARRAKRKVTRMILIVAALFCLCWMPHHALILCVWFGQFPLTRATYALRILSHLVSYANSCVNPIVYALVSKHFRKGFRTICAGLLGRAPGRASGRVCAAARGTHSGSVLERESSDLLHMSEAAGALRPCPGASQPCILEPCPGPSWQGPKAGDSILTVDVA
Smad3 FoxH1 inh: inhibitors of human Smad3 transcription factor binding; P84022; TR-FRET Smad3/Dy647-FoxH1 peptide binding, europium anti-His; inhibition, % at 25 µM; 88,000 compounds, 0.29% hits; AID 630;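 active means compounds that reduce the energy-transfer binding signal between the protein and its labelled peptide by more than half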
Candida biofilm: kills Candida albicans biofilms; C. albicans biofilm + clotrimazole, Alamar Blue; inhibition, % at 6 µM; 85,000 compounds, 0.14% hits; AID 834;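 active means inhibition above 20%; inactive means inhibition below 20%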;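 further: preformed 24 hr biofilms exposed to compound for 48 hr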
GALR2 antag: GALR2 (human) receptor antagonism; O43603; GALR2-expressing cells, antagonist mode; inhibition, % at 4 µM; 140,000 compounds, 0.39% hits; AID 828; in the data active means inhibition above about 27%;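 further: cells stimulated with galanin 1-16 at roughly its EC80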
S1P2 antag: S1P2 (human) receptor antagonism. O95136. cell-based S1P2 antagonist assay, inhibition at 5 uM. inhibition, % at 5 µM. 97,000 compounds, 0.21% hits; in the data active means inhibition above about 45%;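 further: CRE beta-lactamase reporter cells expressing human S1P2 stimulated with S1P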
GALR2 ag confirm: confirmation of human galanin receptor 2 (GALR2) agonists. shares compounds with GALR2 ag. GALR2-expressing cells, agonist activation. activation, % at 5.6 µM. 460 compounds, 10% hits. AID 864; in the data active means activation above about 8.4%
BLA activ ctr: beta-lactamase activation, GALR2 counterscreen. CHO NFAT-bla reporter, beta-lactamase FRET activation. activation, % at 5.6 µM. AID 865. shares compounds with GALR2 ag. 460 compounds, 10% hits;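 active means activation above the screen-wide mean activation plus 3 SD, cut at about 8% in these data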
Large screens that a line does not name were inactive (follow-up assays come after a bar, where shown); ! = a repeat was not active.

Cc1ccccc1-c1nc2ccccc2[nH]1	none
COc1ccc(-c2cc(-c3cc(OC)ccc3O)[nH]n2)cc1	none
COc1ccc(-c2nnc(-c3ccc(OCC(C)C)cc3)o2)cc1	GALR2 ag 14 | GALR2 ag confirm inactive | BLA activ ctr inactive
C=C(C)COc1ccc2c(c1)CC[C@@H]1[C@H]3C/C(=N/O)C(=O)[C@]3(C)CC[C@@H]21	none (no result: S1P2 agonist, GALR2 ag, Candida biofilm, GALR2 antag, S1P2 antag)
C=CCn1c(/N=C/c2ccc(N(C)C)cc2)nc2ccccc21	none
CN(C)CCNC(=O)NC(=O)c1ccc(Cl)cc1	GALR2 ag 21 (no result: S1P2 agonist, Smad3 FoxH1 inh, Candida biofilm, S1P2 antag) | GALR2 ag confirm inactive | BLA activ ctr inactive
COc1ccc(Nc2cc(C(=O)NCc3ccco3)c3ccccc3n2)cc1	GALR2 ag 9.7 (no result: S1P2 agonist, Smad3 FoxH1 inh, Candida biofilm, S1P2 antag) | GALR2 ag confirm inactive | BLA activ ctr inactive
Nc1ccn([C@H]2O[C@H](CO)[C@@H]3[O][Sn]([c]4ccccc4)([c]4ccccc4)[O][C@@H]32)c(=O)n1	none (no result: S1P2 agonist, GALR2 ag, Candida biofilm, GALR2 antag, S1P2 antag)
c1ccc2[nH]c(-c3ccnc4ccccc34)nc2c1	GALR2 ag 12! | GALR2 ag confirm inactive | BLA activ ctr inactive
O=C(NCCc1ccccc1)C(=O)N/N=C/c1ccc2c(c1)OCO2	none (no result: Smad3 FoxH1 inh, Candida biofilm)
CCC(C)(C)NC(=O)C(c1cccn1C)N(Cc1ccc(OC)cc1)C(=O)Cn1nnc2ccccc21 (configuration not stated)	none | GALR2 ag confirm inactive | BLA activ ctr inactive
CCOc1ccc(CC(=NCCO)C2=C(O)CC(C)(C)CC2=O)cc1OCC	none (no result: S1P2 agonist, Smad3 FoxH1 inh, Candida biofilm, S1P2 antag)
CC(C)(C)CC(C)(C)c1ccc(O)c(C[N+](C)(C)[O-])c1	none (no result: S1P2 agonist, GALR2 ag, Candida biofilm, GALR2 antag, S1P2 antag)
CCc1cc(=O)oc2c(CN3CCN(C)CC3)c(O)c(Cl)cc12	GALR2 ag 12 | GALR2 ag confirm inactive | BLA activ ctr inactive
O=C(COc1ccccc1)Nc1sc2c(c1C(=O)NCc1cccnc1)CCCC2	none (no result: Smad3 FoxH1 inh, Candida biofilm) | GALR2 ag confirm inactive | BLA activ ctr inactive
CCCSc1nc2c(cnn2-c2ccccc2)c(=O)[nH]1	none (no result: S1P2 agonist, S1P2 antag)
COC(=O)c1ccc(N2CCN(S(=O)(=O)c3ccc(C)cc3)CC2)c([N+](=O)[O-])c1	none (no result: Smad3 FoxH1 inh, Candida biofilm)
O=S(=O)(c1ccc(N2CCN(CCO)CC2)nc1)N1CCCCC1	GALR2 ag 22 | GALR2 ag confirm inactive | BLA activ ctr inactive
CCS(=O)(=O)c1ccc(O)c(N2C(=O)C3C4C=CC(C4)C3C2=O)c1 (configuration not stated)	none
Cc1ccc2nc(SCC(=O)N(CC(C)C)c3c(N)n(CC(C)C)c(=O)[nH]c3=O)[nH]c2c1	GALR2 ag 40 | GALR2 ag confirm inactive | BLA activ ctr inactive
O=C(N/N=C/c1c(F)cccc1Cl)c1ccc(Cn2cc(Br)cn2)o1	GALR2 ag 40 (no result: S1P2 agonist, Smad3 FoxH1 inh, Candida biofilm, S1P2 antag) | GALR2 ag confirm inactive | BLA activ ctr inactive
C=CCn1c(NC(=O)c2ccccc2Cl)c(C#N)c2nc3ccccc3nc21	none
O=C(COC(=O)COc1ccc(Br)cc1)Nc1cccnc1Cl	GALR2 ag 34 (no result: S1P2 agonist, Smad3 FoxH1 inh, Candida biofilm, S1P2 antag) | GALR2 ag confirm inactive | BLA activ ctr inactive
Cc1ccc(NC(=O)CC2S/C(=N/c3nccs3)N(C)C2=O)c(C)c1 (configuration not stated)	none
CCn1c(SCC(=O)Nc2cc(OC)ccc2OC)nnc1C1CCCCC1	none
O=C(NCCc1ccccc1)C(=O)N/N=C/c1ccccc1C(F)(F)F	none | GALR2 ag confirm inactive | BLA activ ctr inactive
Cc1ccccc1Nc1nc(-c2sc(NC(=O)c3ccccc3)nc2C)cs1	GALR2 ag 19 (no result: Smad3 FoxH1 inh, Candida biofilm) | GALR2 ag confirm inactive | BLA activ ctr inactive
COc1ccc(/C=C/C(=O)Nc2sc3c(c2C(=O)NCc2cccnc2)CCCC3)cc1	none (no result: Smad3 FoxH1 inh, Candida biofilm)
COC(=O)c1ccc(N2CCCCC2)c(NS(=O)(=O)c2ccc(C)cc2)c1	GALR2 ag 18 | GALR2 ag confirm inactive | BLA activ ctr inactive
CC(NC(=O)c1ccccc1)c1ccc(F)cc1 (configuration not stated)	none (no result: S1P2 agonist, Smad3 FoxH1 inh, Candida biofilm, S1P2 antag)
CN(Cc1cc([N+](=O)[O-])c2cccnc2c1O)C1CCCCC1	GALR2 ag 23 (no result: S1P2 agonist, Smad3 FoxH1 inh, Candida biofilm, S1P2 antag) | GALR2 ag confirm inactive | BLA activ ctr inactive
O=c1[nH]c(/C=C/c2ccccc2OC(F)F)nc2c1cnn2-c1ccccc1	GALR2 ag 15 (no result: S1P2 agonist, Smad3 FoxH1 inh, Candida biofilm, S1P2 antag) | GALR2 ag confirm 8.8 | BLA activ ctr inactive
COc1ccc(Cn2c(SCc3ccccc3C)nc3cc(OC)c(OC)cc3c2=N)cc1	GALR2 ag 9.1 (no result: Smad3 FoxH1 inh, Candida biofilm) | GALR2 ag confirm 8.8 | BLA activ ctr inactive
COc1ccc(CSc2nnnn2Cc2ccccc2)cc1OC	none (no result: S1P2 agonist, S1P2 antag)
Cc1ccc(COCC(CC(C)C)N2CCN(C(=O)c3cccc(C(F)(F)F)c3)CCC2=O)cc1 (configuration not stated)	GALR2 ag 8.9 (no result: S1P2 agonist, Smad3 FoxH1 inh, Candida biofilm, S1P2 antag) | GALR2 ag confirm inactive | BLA activ ctr inactive
COc1ccc(-c2n[nH]c(C)c2-c2cc(OC)ccc2O)cc1	none | GALR2 ag confirm inactive | BLA activ ctr inactive
COCCCNC(=O)C1CCCN(S(=O)(=O)c2ccc(C)cc2)C1 (configuration not stated)	none
Cc1ccc(CNC(=O)CCNC(=O)c2ccc(Br)o2)cc1	GALR2 ag 28 | GALR2 ag confirm inactive | BLA activ ctr inactive
CSc1ncnc2c1ncn2[C@H]1O[C@@H](CO)[C@H](O)O[C@@H]1O	none (no result: S1P2 agonist, GALR2 ag, Candida biofilm, GALR2 antag, S1P2 antag)
CS(=O)(=O)NCCCNc1ccc(Cl)cc1[N+](=O)[O-]	GALR2 ag 58 | GALR2 ag confirm inactive | BLA activ ctr inactive
CCn1c(=O)cc(OCC(=O)Nc2cccc(C)n2)c2ccccc21	GALR2 ag 120 | GALR2 ag confirm inactive | BLA activ ctr inactive
Cc1cccc(NC(=O)C2CCCN(S(=O)(=O)c3cccc4nsnc34)C2)n1 (configuration not stated)	GALR2 ag 11 | GALR2 ag confirm inactive | BLA activ ctr inactive
CC(C)Oc1ccc(CNC(=S)N/N=C/c2cccnc2)cc1	none (no result: Smad3 FoxH1 inh, Candida biofilm)
COc1ccc(S(=O)(=O)Nc2cc(C(=O)NCCC(C)C)ccc2N2CCOCC2)cc1	none
CCS(=O)(=O)N1CCN(c2cccc(C)c2C)CC1	GALR2 ag 17 | GALR2 ag confirm inactive | BLA activ ctr inactive
CCC(C)N=CC1=C(O)C(C(=O)OC)C(C)(C)CC1=O (configuration not stated)	GALR2 ag 49 | GALR2 ag confirm inactive | BLA activ ctr inactive
O=C(CN(C(=O)CSc1nc2ccccc2o1)c1ccccc1)NC1CCCCC1	none (no result: Smad3 FoxH1 inh, Candida biofilm)
CCOC(=O)Nc1ccc2c(c1)N(C(=O)CCN1CCN3CCCC3C1)c1ccccc1CC2 (configuration not stated)	none
COC(=O)C1=CN(C)C=C(C(=O)OC)C1c1ccc(O)c(OC)c1	none
COC(=O)C1=CN(C2CC2)C=C(C(=O)OC)C1c1ccccc1OC	none | GALR2 ag confirm inactive | BLA activ ctr inactive
N#Cc1c(-c2ccc(Br)cc2)cc(-c2cccnc2)nc1N	none (no result: S1P2 agonist, Smad3 FoxH1 inh, Candida biofilm, S1P2 antag)
CCN(CC)CCNC(=O)c1ccc(N2CCCCC2)c(NS(=O)(=O)c2ccc(C)cc2)c1	GALR2 ag 19 | GALR2 ag confirm inactive | BLA activ ctr inactive
CCCCc1cc(O)c(CCCC)c(O)c1	GALR2 ag 9.8 | GALR2 ag confirm 12 | BLA activ ctr 27
